Results on 30 compounds are retold here after PubChem BioAssay (NCATS).

The source made the active and inactive calls. Calls follow the shape of the full dose curve.

What all share (test): Confirmatory Screen for Target Class Profiling of Small Molecule Inhibitors of Methyltransferases (AID 1745852); as to activity change, negative = inhibition: % is scaled to controls: 0 for no effect and ±100 for the full control effect
Experiment [1] deals with Catechol O-methyltransferase (Homo sapiens) (UniProt P21964). The note with it: MTase-Glo luminescence, SAH detection, recombinant enzyme; measured here: COMT max response; stronger effect = lower value.
In experiment [2] the target is Guanidinoacetate N-methyltransferase (Homo sapiens) (UniProt Q14353). The note with it: MTase-Glo luminescence, SAH detection, recombinant enzyme; activity change, negative = inhibition: at 57.3 µM (top of the series) unless noted; series mostly up to 57.3 µM.
The target in experiment [3] is Nicotinamide N-methyltransferase (Homo sapiens) (UniProt P40261). To be noted: MTase-Glo luminescence, SAH detection, recombinant enzyme; measured here: NNMT max response; stronger effect = lower value.
Experiment [4] concerns the target Phenylethanolamine N-methyltransferase (Homo sapiens) (UniProt P11086). The note with it: MTase-Glo luminescence, SAH detection, recombinant enzyme; measured here: PNMT max response; stronger effect = lower value.
Potency is read from the fitted curve at half-maximal effect.

Chain of Catechol O-methyltransferase (Homo sapiens) (P21964 whole entry, looked up): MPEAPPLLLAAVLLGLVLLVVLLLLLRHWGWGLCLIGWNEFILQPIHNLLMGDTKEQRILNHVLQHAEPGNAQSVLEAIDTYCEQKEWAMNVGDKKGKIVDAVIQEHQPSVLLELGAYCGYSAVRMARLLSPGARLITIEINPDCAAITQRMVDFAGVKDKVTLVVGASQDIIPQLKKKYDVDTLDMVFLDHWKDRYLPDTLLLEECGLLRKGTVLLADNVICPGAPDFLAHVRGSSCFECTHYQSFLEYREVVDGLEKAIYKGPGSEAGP
Chain of Phenylethanolamine N-methyltransferase (Homo sapiens) (P11086 whole entry, looked up): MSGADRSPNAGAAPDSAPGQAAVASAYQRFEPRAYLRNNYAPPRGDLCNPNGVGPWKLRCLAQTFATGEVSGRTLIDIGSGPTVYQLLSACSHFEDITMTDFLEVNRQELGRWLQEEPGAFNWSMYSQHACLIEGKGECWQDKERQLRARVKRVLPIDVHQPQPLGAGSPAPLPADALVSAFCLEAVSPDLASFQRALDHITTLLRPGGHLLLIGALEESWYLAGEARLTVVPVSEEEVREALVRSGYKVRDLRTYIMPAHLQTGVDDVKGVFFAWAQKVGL
Chain of Nicotinamide N-methyltransferase (Homo sapiens) (P40261 whole entry, looked up): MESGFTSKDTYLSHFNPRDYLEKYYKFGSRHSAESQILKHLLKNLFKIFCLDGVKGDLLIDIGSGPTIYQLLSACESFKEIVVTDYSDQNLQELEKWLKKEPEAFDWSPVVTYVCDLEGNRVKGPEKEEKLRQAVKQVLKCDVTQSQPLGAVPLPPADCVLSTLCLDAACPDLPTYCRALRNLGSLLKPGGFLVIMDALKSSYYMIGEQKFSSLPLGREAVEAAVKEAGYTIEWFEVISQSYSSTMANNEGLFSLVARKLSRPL

Consider `COc1ccc(CNc2cc3c(cn2)CN(C)CCN3)cc1OC`, for which the values for the activity in experiment [1], in experiment [3] and in experiment [4] were 6.61%, 0.597% and 7.35%, respectively. Further, the activity change, negative = inhibition in experiment [2] came out at 1.57% [at 85.7 µM].

Take `CCCC1c2cccn2CCN1C(=O)Nc1cc(Cl)ccc1C` (stereo not given): the activity in experiment [1] is 1.08%; in experiment [3] it was -4.96%; in experiment [4], -0.621%. Besides, the Potency entry in experiment [2] was “inactive”.

`COc1ccc(CCNC(=O)CCc2nnc3n(CC(C)C)c(=O)c4ccccc4n23)cc1OC`: the activity was -6.74% in experiment [1], -43.7% in experiment [3] and -6.97% in experiment [4]. The activity change, negative = inhibition in experiment [2] is -2.85%.

For the compound `O=C(CCC[C@@H]1[C@H]2CCCN3CCC[C@@H](CN1Cc1ccccc1)[C@@H]23)Nc1cccnc1`, the results for the activity in experiment [1], in experiment [3] and in experiment [4] were -3.16%, -11.8% and -2.62%, respectively. Further, the activity change, negative = inhibition in experiment [2] was -5.99%.

For the compound `COc1ccc(CCNC(=O)c2ccc3c(=O)[nH]c4c(C(=O)NCC5CCCO5)sc(=S)n4c3c2)cc1OC` (stereo not given), the activity in experiment [1] is -41.4%; in experiment [3], -23.3%; in experiment [4], -16.5%. Moreover, the Potency in experiment [2] is 27.1 µM (active).

In the case of `COc1ccc(CCN2C(=O)c3cc4oc(C)cc4n3CC2(C)C(=O)NC2CCCCC2)cc1OC` (stereo not given), the activity was -7.54% in experiment [1], -78.3% in experiment [3] and -5.67% in experiment [4]. The activity change, negative = inhibition in experiment [2] was -4.8%.

With `CC(C)OCCCn1c(=O)c2ccccc2n2c(CCC(=O)N3CCN(c4cccc(Cl)c4)CC3)nnc12`, the activity in experiment [1] is 0.543%; in experiment [3], -39.1%; in experiment [4] it was -4.41%. Further, in experiment [2], the activity change, negative = inhibition is 0%.

On to `O=C(OCc1ccccc1)N1CCOCC12CCN(Cc1c[nH]c3ccccc13)CC2`, for which the values for the activity in experiment [1], in experiment [3] and in experiment [4] were 6.86%, 5.55% and 1.46%, respectively. Moreover, the activity change, negative = inhibition in experiment [2] amounted to 9.15% [at 85.7 µM].

`CC1(C(=O)NC2CCCCCC2)Cn2c(c(-n3cccc3)c3ccccc32)C(=O)N1CC1CCCO1` (stereo not given): the activity in experiment [1] is 4.7%; in experiment [3], -46.9%; in experiment [4] it was 0%. Further, the activity change, negative = inhibition in experiment [2] was 0.126%.

As for `O=C(CCCc1nnc2n3nc(-c4ccccc4)nc3c3ccccc3n12)N1CCC(N2CCCCC2)CC1`, the activity in experiment [1] was -14.2%; in experiment [3], -20.9%; in experiment [4] it was -10.5%. Besides, the activity change, negative = inhibition in experiment [2] is -7.55%.

Turning to `O=C(NCc1ccc2c(c1)OCO2)c1sc(=S)n2c1[nH]c(=O)c1ccc(Cl)cc12`, the figures for the activity in experiment [1], in experiment [3] and in experiment [4] were -88.3%, -87.4% and -92.6%, respectively. Further, the Potency in experiment [2] is 24.1 µM (active).

As to `COc1ccc(C(=O)N(Cc2ccco2)S(=O)(=O)c2ccc3c(c2)n(C)c(=O)n3C)cc1`, the activity was -5.23% in experiment [1], -20% in experiment [3] and -5.7% in experiment [4]. The activity change, negative = inhibition in experiment [2] is -1.3%.

As for `O=C(Cc1ccsc1)Nc1ccc2c(N3CCCC3)ncnc2c1`, the figures for the activity in experiment [1], in experiment [3] and in experiment [4] were 0.696%, 3.05% and -6.83%, respectively. The activity change, negative = inhibition in experiment [2] amounted to 4.54%.

On to `O=C(Cn1c(=O)oc2cc(S(=O)(=O)N3CCCC3)ccc21)Nc1cccc(Cl)c1`, for which the activity was -1.16% in experiment [1], 4.81% in experiment [3] and -49.8% in experiment [4]. The activity change, negative = inhibition in experiment [2] worked out at 0%.

For the compound `COc1ccc(OC)c2c1cc1n2CC(C)(C(=O)NC2CCCCC2C)N(Cc2ccco2)C1=O` (stereo not given), the activity in experiment [1] is -9.78%; in experiment [3] it was -25.6%; in experiment [4], -10.3%. The activity change, negative = inhibition in experiment [2] was -6.29%.

As for `CN(CCCNC(=O)CCc1nnc2n(Cc3ccccc3)c(=O)c3ccccc3n12)Cc1ccccc1`, the activity in experiment [1] was 1.61%; in experiment [3], -7.26%; in experiment [4], -2.41%. Further, in experiment [2], the activity change, negative = inhibition stood at 0%.

As to `Cc1cccc(N2CCN(C(=O)c3ccc4c(=O)[nH]c5c(C(=O)NC(C)C)sc(=S)n5c4c3)CC2)c1C`, the activity is -37.2% in experiment [1], -76.7% in experiment [3] and -28.7% in experiment [4]. Besides, the activity change, negative = inhibition in experiment [2] turned out to be 0.0257%.

On to `Cn1c(COc2cccc(CN3CCCC3)c2Cl)nnc1C1CC(N)C1` (stereo not given), for which the figures for the activity in experiment [1], in experiment [3] and in experiment [4] were 0.772%, -2.09% and -1.62%, respectively. Further, the activity change, negative = inhibition in experiment [2] was -2.28%.

With `COc1ccc(CC(=O)Nc2ccc3ncnc(N4CCCC4)c3c2)c(Cl)c1`, the activity in experiment [1] is -2.51%; in experiment [3], -30.7%; in experiment [4] it was -8.25%. For the same compound, the activity change, negative = inhibition in experiment [2] is -0.581%.

Turning to `CCc1cccc(NC(=O)Cn2c(=O)oc3cc(S(=O)(=O)N4CC(C)CC(C)C4)ccc32)c1` (stereo not given), the activity in experiment [1] was 3.4%; in experiment [3], -6.52%; in experiment [4], -59.2%. Further, in experiment [2], the activity change, negative = inhibition is 0%.

`COc1ccc(CCNc2nc3c(S(=O)(=O)c4ccccc4)nnn3c3ccccc23)cc1OC`: the activity was -10.7% in experiment [1], -17.5% in experiment [3] and -12.4% in experiment [4]. Besides, the activity change, negative = inhibition in experiment [2] was -7.04%.

With `COc1cccc(NC(=O)Cn2c(=O)oc3cc(S(=O)(=O)N4CC(C)CC(C)C4)ccc32)c1` (stereo not given), the activity in experiment [1] was 3.17%; in experiment [3], -1.21%; in experiment [4], -70.5%. For the same compound, the activity change, negative = inhibition in experiment [2] amounted to 0%.

As to `CC1(C(=O)NC2CCCCC2)Cn2c(c(-n3cccc3)c3ccccc32)C(=O)N1Cc1ccccn1` (stereo not given), the activity in experiment [1] is 0%; in experiment [3], -45.4%; in experiment [4], 2.72%. In addition, the activity change, negative = inhibition in experiment [2] turned out to be 0%.

For `COc1ccc(OCc2cc(C(=O)NC(CO)C(C)C)no2)c2ccccc12` (stereo not given), the activity worked out at 3.87% in experiment [1], 5.13% in experiment [3] and 0.331% in experiment [4]. The activity change, negative = inhibition in experiment [2] was 1.38%.

Regarding `O=[S+]1([O-])NC2(CCCN(Cc3c(F)cccc3Cl)C2)COc2ccccc21` (stereo not given), the activity in experiment [1] is -6.32%; in experiment [3], -5.33%; in experiment [4], -3.56%. Besides, the activity change, negative = inhibition in experiment [2] worked out at 2.18%.

Take `Cn1ccc2c(C(=O)NCCc3cnc[nH]3)nc(-c3ccc(N4CCOCC4)cc3)cc21`: the activity in experiment [1] is -6.99%; in experiment [3] it was 2.75%; in experiment [4] it was -6.64%. Further, the activity change, negative = inhibition in experiment [2] is -0.183% [at 85.7 µM].

On to `O=C(NCc1ccccc1)c1ccc2c(=O)nc3c(-c4ccccc4F)n[nH]n3c2c1`, for which the results for the activity in experiment [1], in experiment [3] and in experiment [4] were -13.3%, -8.4% and -13.5%, respectively. The Potency in experiment [2] is 0.121 µM (active).

On to `Cc1cnc(C2CC2)n1C1CCCN(Cc2ccccc2)C1` (stereo not given), for which the values for the activity in experiment [1], in experiment [3] and in experiment [4] were 3.04%, -1.39% and 0.832%, respectively. In addition, in experiment [2], the activity change, negative = inhibition was 5.24%.

For `CCOC(=O)c1cc2n(n1)CC(C)(C(=O)NCCC(C)C)N(c1ccccc1C)C2=O` (stereo not given), the results for the activity in experiment [1], in experiment [3] and in experiment [4] were 2.78%, 3.85% and 1.34%, respectively. Besides, the Potency entry in experiment [2] was “inactive”.

Consider `CCN(CC)CCNC(=O)CCc1nnc2n(CCc3ccccc3)c(=O)c3ccccc3n12`, for which the activity in experiment [1] is -2.93%; in experiment [3], -10.6%; in experiment [4], 3.34%. In experiment [2], the activity change, negative = inhibition is 1.05%.
